The campaign covered roughly 220,000 compounds. About 530 (0.24%) were called active. Cut-off read from the data, not from the text of the source: active = inhibition above about 13%; inconclusive = no clear call, values can overlap the other calls; inactive = below that. This excerpt belongs to a sample that is enriched for actives. Measured potencies and affinities stand elsewhere.
Target: Bifunctional protein GlmU (Mycobacterium tuberculosis (strain ATCC 25618 / H37Rv)) (UniProt P9WMN3)
Test: inhibition of mycobacterial GlmU enzyme – biochemical, glucosamine-1-phosphate acetyltransferase (AID 1376);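 note: 0% = complete reaction with vehicle and 100% = reaction without substrate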
Conditions: M. tuberculosis GlmU acetyltransferase enzyme assay; stronger effect = higher value;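 tested at 30 µM in the primary screen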

Chain of Bifunctional protein GlmU (Mycobacterium tuberculosis (strain ATCC 25618 / H37Rv)) (P9WMN3 whole entry, looked up): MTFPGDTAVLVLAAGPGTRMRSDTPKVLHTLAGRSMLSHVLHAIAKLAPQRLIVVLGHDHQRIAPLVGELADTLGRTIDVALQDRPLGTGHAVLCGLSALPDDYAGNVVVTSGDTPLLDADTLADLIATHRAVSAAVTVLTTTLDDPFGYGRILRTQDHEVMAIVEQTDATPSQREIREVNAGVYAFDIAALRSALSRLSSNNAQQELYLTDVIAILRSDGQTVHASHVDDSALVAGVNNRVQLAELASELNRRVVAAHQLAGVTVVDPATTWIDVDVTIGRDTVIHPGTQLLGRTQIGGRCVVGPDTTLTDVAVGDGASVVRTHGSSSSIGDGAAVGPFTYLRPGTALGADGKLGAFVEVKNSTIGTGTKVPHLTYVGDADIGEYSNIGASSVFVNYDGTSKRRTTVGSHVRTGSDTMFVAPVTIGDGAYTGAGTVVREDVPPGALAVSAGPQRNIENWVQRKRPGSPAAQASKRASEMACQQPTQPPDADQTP

SMILES | inhibition
CCN=C1S/C(=C\c2cc(OCC)c(O)cc2Br)C(=O)N1CC | -1.66% (inactive)
Oc1ccc(N=Nc2ccc(Br)cc2)c(O)c1 | 7.96% (inactive)
COCCCNC(=O)/C(C#N)=C/c1ccc(OCC(=O)O)c(OC)c1 | 13.8% (active)
CCC(C)C1NC(=S)N(C2CCCCC2)C1=O (stereo unspecified) | 15.5% (active)
CC(CCc1ccccc1)NC(=O)c1cccc([N+](=O)[O-])c1 (stereo unspecified) | 13.1% (active)
CC(C)(C)NCC(O)COc1ccc(Br)cc1 (stereo unspecified) | -5.25% (inactive)
CC(=O)c1ccc2c(c1)C1C(Cl)C(Sc3ccccc3[N+](=O)[O-])CC1C(C(=O)O)N2 (stereo unspecified) | 13.1% (active)
O=C(O)c1cc(-c2ccc(/C=N/NC(=S)Nc3ccccc3)o2)ccc1Cl | 10.1% (inactive)
O=C/C(=C\Nc1ccccn1)c1nc2ccccc2o1 | 13.3% (active)
N/N=C1\CCCc2c1[nH]c1ccc([N+](=O)[O-])cc21 | 0.8% (inactive)
Cc1ncc(S(=O)(=O)c2ccccc2)c(-c2ccccc2Cl)n1 | 4.86% (inactive)
Cc1n[nH]c(=O)nc1N/N=C/c1ccc(O)c([N+](=O)[O-])c1 | 5.79% (inactive)
O=C(O)CC(C(=O)O)N1C(=O)/C(=C/C=C/c2ccco2)SC1=S (stereo unspecified) | 17.9% (active)
Cn1c(-c2ccc(Br)cc2)cnc1NCc1cccnc1 | -2.36% (inactive)
CC(C)Cn1c(-c2csc(C(C)C)c2)n[nH]c1=S | -2.74% (inactive)
O=C(Nc1cccc(C(F)(F)F)c1)N1CCN(C(=O)Nc2cccc(C(F)(F)F)c2)CC1 | -0.83% (inactive)
COc1cc(OC)c(-c2c3cc(O)c(=O)cc-3oc3cc(O)c(O)cc23)cc1OC | 8.01% (inactive)
Fc1ccc(OCc2nn3cnnc3s2)cc1 | 18.4% (active)
O=C(Nc1cccc(C(=O)N2CCOCC2)c1)c1cccnc1 | 2.11% (inactive)
COc1cccc(C2/C(=C(\O)c3ccc4c(c3)OCO4)C(=O)C(=O)N2CCN(C)C)c1OC (stereo unspecified) | 1.43% (inactive)
COC(=O)C1=C2c3[nH]c4ccccc4c3CCN2C(=O)CC1 | -2.64% (inactive)
CCc1cc2c(SCC(=O)C(C#N)=C3N(C)c4ccccc4N3C)ncnc2s1 | 15% (active)

SMILES | inhibition
COc1cc(/C=N/N=C2/C(=O)Nc3ccccc32)ccc1O | 1.01% (inactive)
Nc1cc(C(=O)O)ccc1Nc1ccccc1 | -4.84% (inactive)
CCN(CC)c1ccc(N=Nc2ncn[nH]2)cc1 | -1.86% (inactive)
O=C(Nc1ccccc1F)C1CCN(C(=O)Cc2ccccc2)CC1 | 15% (active)
CC(Nc1nc(-c2ccc3c(c2)NC(=O)CO3)cs1)c1ccccc1 (stereo unspecified) | -7.09% (inactive)
O=C(NCCn1cc(SCC(=O)N2CCOCC2)c2ccccc21)c1c(F)cccc1F | 7.41% (inactive)
CCC(=O)OCCNc1cc(Sc2nc3ccccc3[nH]2)c2nonc2c1[N+](=O)[O-] | 10.6% (inactive)
CCn1c2ccccc2c2cc(/C=N/n3c(-c4cc(C)[nH]n4)n[nH]c3=S)ccc21 | 2.92% (inactive)
CC(C)C1Nc2c(O)cc(Cl)c([N+](=O)[O-])c2C2C=CCC21 (stereo unspecified) | 4.55% (inactive)
COCCCNc1ncnc2nc[nH]c12 | -2.31% (inactive)
Cc1ccc(C(=O)/C=C\Nc2ccc(C)c(C)c2)cc1 | -4.99% (inactive)
Cc1cc(C)nc(NS(=O)(=O)c2ccc(NC(=O)CSc3nc(-c4ccccc4)c(C#N)c(=O)[nH]3)cc2)n1 | 13.9% (active)
COc1cccc(-c2cc(-c3cccnc3)nc(N)c2C#N)c1 | 2.15% (inactive)
C=CCOc1c2ccc(C(=O)NCc3ccc(C)cc3)cc2nn1C | 1.15% (inactive)
N/C(=N\S(=O)(=O)c1cc(C(F)(F)F)cc(C(F)(F)F)c1)c1ccccc1 | 4.74% (inactive)
COC(=O)c1c(C)oc2cc(Br)c(OCC(=O)C(C)(C)C)cc12 | -1.38% (inactive)
Cn1c(SCC(N)=O)nnc1C1CCN(C(=O)NCc2ccccc2)CC1 | 2.81% (inactive)
CCN(CC)c1ccc(/C=N/N2CCN(Cc3ccccc3)CC2)c(O)c1 | -0.12% (inactive)
NC(=O)CSc1nc(-c2ccccc2)nc2c1CCCC2 | -3.87% (inactive)
CCc1ccc(N(CC(=O)NCc2ccc(F)cc2)C(=O)c2csnn2)cc1 | 1.98% (inactive)
Oc1ccc(N=Nc2c(O)ccc3ccccc23)cc1 | 0.98% (inactive)
Cc1ccc(NC(=O)CN2C(=O)S/C(=C\c3cc(C)n(-c4cccc(C(=O)O)c4)c3C)C2=O)cc1 | 0.24% (inactive)

SMILES | inhibition
COc1ccc(/C=N/n2c(-c3n[nH]c4c3CCC4)n[nH]c2=S)cc1OC | 14.3% (active)
CC(=O)c1ccc(NC(=O)c2ccc3nc(-c4ccco4)c(-c4ccco4)nc3c2)cc1 | 14.4% (active)
O=C(N/N=C/c1cccn1-c1cccc(C(=O)O)c1)Nc1ccccc1 | 7.06% (inactive)
CSc1nc2nc3c(cn2n1)C(=O)CC(c1ccccc1)C3 (stereo unspecified) | 2.71% (inactive)
Cc1[nH]c2ccccc2c1C(=O)COC(=O)CCS(=O)(=O)c1ccccc1Cl | 0.91% (inactive)
O=C1c2cccc([N+](=O)[O-])c2C(=O)N1c1ccccc1 | 1.03% (inactive)
O=C1/C(=C/c2cccs2)SC(=S)N1NS(=O)(=O)c1ccccc1 | 11.6% (inactive)
CN(C)CCCOc1cccc(Oc2ccccc2)c1 | -1.51% (inactive)
O=C(O)c1ccc(NS(=O)(=O)c2ccc3c(c2)C2C=CCC2C(c2ccccc2F)N3)cc1 (stereo unspecified) | 25.9% (inactive)
Cc1ccc(C(=O)Nc2ccc(O)cc2C(=O)O)cc1C | 1.76% (inactive)
COCCCNC(=O)c1cc(C)nc2ccc(F)cc12 | 1.65% (inactive)
O=c1c2c([nH]c3ccccc13)CCCCCC2 | 13.9% (active)
O=C(CCSc1ccccc1)Nc1nnc(-c2ccccc2)o1 | -1.24% (inactive)
N#CCC(=O)N/N=C/c1cccc(Oc2ccccc2)c1 | 5.36% (inactive)
Cc1ccc(-c2nnn(CC(=O)N(Cc3ccco3)C(C(=O)NC(C)(C)C)c3cccs3)n2)o1 (stereo unspecified) | 1.32% (inactive)
CCOc1ccccc1Cn1c(=O)sc2ccccc21 | -0.39% (inactive)
O=C(/C=C\c1ccco1)Oc1cccc2cccnc12 | 0.86% (inactive)
O=C(O)/C=C/c1ccc([N+](=O)[O-])o1 | -1.44% (inactive)
CC(=O)Nc1ccc(OCC(O)CN2CCN(c3cccc(Cl)c3)CC2)cc1 (stereo unspecified) | -0.54% (inactive)
Cc1cc(/C=C2\C(=O)NC(=O)N(c3ccc(F)cc3)C2=O)c(C)n1-c1cccc(C(=O)O)c1 | 2.99% (inactive)
Cc1cc(NC(=O)CSc2nc(-c3ccccc3)c(C#N)c(=O)[nH]2)no1 | 8.24% (inactive)
O=C(O)C(Cc1ccccc1)N1C(=O)/C(=C/C=C/c2ccco2)SC1=S (stereo unspecified) | 26.9% (active)

SMILES | inhibition
C/C(=N\OCc1ccc(C#N)cc1)c1ccccc1 | 2.31% (inactive)
CC(C)CCN1CCN(CC(c2ccccc2)c2ccccc2)CC1CCO (stereo unspecified) | 14% (active)
CN(C)c1ccc(/C=C/c2ccc3ccccc3[n+]2C)cc1 | -0.66% (inactive)
Cc1nc([N+](=O)[O-])cn1-c1nc2ccccn2c1[N+](=O)[O-] | -6.37% (inactive)
Cn1c(SCc2ccccn2)nnc1-c1cnccn1 | 13.4% (active)
CCN(CC)S(=O)(=O)c1ccc(N2CCOCC2)c(NC(=O)Cc2ccccc2)c1 | -0.9% (inactive)
COc1cccc(N2[C@@H](CC(=O)O)c3cc(C(F)(F)F)ccc3S2(=O)=O)c1 | 7.93% (inactive)
Cc1ccc(OCc2ccc(C(=O)Nc3nc4ccccc4n3Cc3ccccc3)o2)c([N+](=O)[O-])c1 | -4.38% (inactive)
CC1=C(C(=O)Nc2ccccn2)C(c2ccc(Cl)cc2)NC(=S)N1 (stereo unspecified) | 2.47% (inactive)
CCN1C(=O)/C(=C\c2ccc([N+](=O)[O-])s2)C(=O)NC1=S | 92.2% (active)
COc1cc(C(=O)N2CCCC(c3nc(-c4cccs4)no3)C2)cc(OC)c1OC (stereo unspecified) | 2.49% (inactive)
CCCNC(=O)c1ccc(CNc2c(N3CCC(C(=O)OCC)CC3)c(=O)c2=O)cc1 | -8.96% (inactive)
CSc1nc2ncc(C#N)cn2n1 | -5.13% (inactive)
Cc1ccccc1-c1cc(=O)c2c(O)cccc2o1 | -2.72% (inactive)
COCCNC(=O)[C@H]1C[C@@H]1[C@H](NP(=O)(c1ccccc1)c1ccccc1)c1ccccc1 | 0.38% (inactive)
CCOc1ccc(C(=O)NCC(=O)OCC(=O)Nc2ccc(C)c(S(=O)(=O)N(C)C)c2)cc1 | -3.11% (inactive)
CCc1ccc2oc(C(=O)Nc3ccc(S(N)(=O)=O)cc3)c(C)c2c1 | 1.87% (inactive)
C=CCn1c(O)c(C=NCCN2CCOCC2)c(=O)[nH]c1=S | -1.69% (inactive)
O=C(O)c1cc(O)ccc1-c1ccc(O)cc1 | 0.42% (inactive)
O=S(=O)(Nc1ccc2c(c1)oc1ccccc12)N1CCCC1 | 5.63% (inactive)
CCOC(=O)C1(C)C=C(Nc2ccc(O)cc2)C(=O)N1c1ccc(O)cc1 (stereo unspecified) | 9.21% (inactive)
CCOc1cccc(C(=O)N(Cc2ccc(F)cc2)C2CCS(=O)(=O)C2)c1 (stereo unspecified) | 3.65% (inactive)

SMILES | inhibition
CCN(CC)C(=O)CSc1nc2ccccc2c(=O)n1CC1CCCCC1 | 13.3% (active)
O=c1ccnc2n1COCS2 | -2.85% (inactive)
Clc1ccc(-c2csc(Nc3cccnc3)n2)cc1 | -1.87% (inactive)
COc1ccc2c(c1)c(C(=O)CN1CCOCC1)c(C)n2C | 5.7% (inactive)
O=C(O)c1cccc(-n2cccc2/C=C2/NC(=O)N(c3cccc(Cl)c3)C2=O)c1 | 2.42% (inactive)
COc1ccc2ccccc2c1C1CC(=O)N2CN(C3CCCCC3)CSC2=C1C#N (stereo unspecified) | 7.17% (inactive)
CCOc1c(O)ccc(/C=C2\SC(=S)NC2=O)c1[N+](=O)[O-] | 12.8% (active)
Cc1ccc(/C=N\NC(=O)C2CC(=O)N(c3ccccc3)C2)o1 (stereo unspecified) | 3.39% (inactive)
Cc1ccccc1S(=O)(=O)NC1OC(=O)C(Cl)=C1Cl (stereo unspecified) | 9.45% (inactive)
CCN1C(=O)CC(N2CCOCC2)C1=O (stereo unspecified) | -3.77% (inactive)
C/C(=N\NC(=O)c1ccc(F)cc1)c1cccc(NC(=O)c2ccco2)c1 | 1.13% (inactive)
COc1cccc(C(=O)Nc2cc(C(F)(F)F)ccc2Cl)c1 | -5.67% (inactive)
COc1ccc(-c2c(-c3ccc(OCC(=O)NN)cc3O)n[nH]c2C)cc1 | 4.13% (inactive)
Cc1nonc1C(=O)N/N=C/c1cccc(O)c1 | -5.8% (inactive)
Cc1ccc2c(C(=O)CN3CCOCC3)c(C)[nH]c2c1 | 2.67% (inactive)
CCC(C)(C)NC(=O)C(c1ccc(OC)cc1)N(CC1CCCO1)C(=O)CCC(=O)Nc1cc(C)on1 (stereo unspecified) | 5.67% (inactive)
COC(=O)CSc1nc(N)c(C#N)c(-c2ccco2)c1C#N | 21.7% (active)
O=C(N/N=C/C=C/c1ccco1)/C(=C/c1ccccc1)NC(=O)c1ccccc1 | 3.94% (inactive)

From PubChem BioAssay AID1376 (SRMLSC, 2008)
